Screening data: PubChem BioAssay, National Center for Advancing Translational Sciences (NCATS)
Compounds with a hit are over-represented: about 5.1% of the library has one in this group of screens.
Tau ThT inhib: qHTS for Inhibitors of Tau Fibril Formation, Thioflavin T Binding | Potency, µM (doses to about 57.4 µM), most hits filed as inhibitors | Microtubule-associated protein tau (Homo sapiens), P10636 | AID 1460, 2008 | recombinant tau K18 P301L, heparin-induced fibrillization, ThT fluorescence | actives 2.1% (n = 270,000); also: nearly all actives have a fitted effect of over 55% in size
Target sequence (P10636 561-689 P618L limits assumed): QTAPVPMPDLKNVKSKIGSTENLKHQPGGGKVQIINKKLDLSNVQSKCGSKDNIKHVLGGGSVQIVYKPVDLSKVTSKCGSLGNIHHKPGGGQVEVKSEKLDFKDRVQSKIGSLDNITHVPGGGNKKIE
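Heparin-induced (20 uM) aggregation of recombinant human K18 P301L tau, 15 uM unlabeled with 0.24 uM labeled, pH 7 acetate buffer, 6 hr at 37 C with compound. Fibrils quantified by 30 uM ThT fluorescence after 1 hr ambient incubation.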
NPSR antag: qHTS Assay for Antagonists of the Neuropeptide S Receptor: cAMP Signal Transduction; actives 1% (n = 220,000); CHO-NPSR cells, cAMP TR-FRET, antagonist mode; Potency, µM (titrated, usually from 38.3 µM), most hits filed as inhibitors; also: nearly all actives have a fitted effect of over 50% in size
Target sequence (Q6W5P4 whole entry, looked up): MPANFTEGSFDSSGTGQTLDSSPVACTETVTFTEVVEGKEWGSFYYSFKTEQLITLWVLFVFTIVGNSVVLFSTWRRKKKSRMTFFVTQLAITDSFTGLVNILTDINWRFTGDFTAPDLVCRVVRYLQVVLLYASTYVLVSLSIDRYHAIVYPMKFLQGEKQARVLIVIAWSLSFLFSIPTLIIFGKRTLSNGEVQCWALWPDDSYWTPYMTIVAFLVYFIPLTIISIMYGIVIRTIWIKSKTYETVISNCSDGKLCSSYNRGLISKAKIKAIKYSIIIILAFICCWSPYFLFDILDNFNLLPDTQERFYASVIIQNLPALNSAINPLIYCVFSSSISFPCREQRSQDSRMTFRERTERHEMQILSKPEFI
JMJD2E inh: qHTS Assay for Inhibitors of Human Jumonji Domain Containing 2E (JMJD2E). JMJD2E catalytic domain, FDH-coupled NADH fluorescence (FDH is formaldehyde dehydrogenase). Lysine-specific demethylase 4E (Homo sapiens), B2RXH2. Potency, µM (highest dose often 57.1 µM), actives largely listed as inhibitors. actives 1.6% (n = 230,000); active = well fitted inhibition curve with a large enough effect, not every such curve was filed as active; inconclusive = small, poorly fitted or top-dose-only effect, or another doubt; inactive = no such curve, though single readings can be large or run the other way; also: nearly all actives have a fitted effect of over 50% in size
PNC inhibitor: High Content Assay for Compounds that inhibit the Assembly of the Perinucleolar Compartment; activity change (PNC), negative = inhibition, % at 10 µM; actives 3.1% (n = 140,000); PC3M PTB-GFP, PNC prevalence imaging, 16 h; hits give low values;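 active = readout at or below -70, meaning at least 70% loss of cells showing the perinucleolar compartment, a nuclear body marking cancer cells; inconclusive = readout between -30 and a set limit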
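Read-out is percentage of cells bearing a perinucleolar compartment, from automated 20x imaging of fixed, Hoechst-stained PC3M PTB-GFP cells. Cells were seeded 4 h, then exposed 16 h to compound (23 nl of library stock) in duplicate plates.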
Tau FP inhib: qHTS for Inhibitors of Tau Fibril Formation, Fluorescence Polarization; Microtubule-associated protein tau (Homo sapiens), P10636; K18 P301L tau heparin fibrillization, Alexa594 FP, 6 h; Potency, µM (titrated, usually from 57.7 µM), usual class: inhibitors; actives 0.39% (n = 280,000); AID 1468, 2008; also: nearly all actives have a fitted effect of over 55% in size
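Quantitative HTS format: compounds meet 15 uM recombinant K18 P301L tau and Alexa 594-tau tracer in 100 mM sodium acetate pH 7; 20 uM heparin triggers fibrillization at 37 C over 6 hr; FP gives the signal.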
Tau fluor cs: Counterscreen qHTS for Inhibitors of Tau Fibril Formation, Fluorescence Polarization; tau K18 P301L (four-repeat tau fragment) Alexa594 fluorescence, heparin fibrillization; actives 0.93% (n = 280,000); Potency, µM (highest dose often 57.7 µM); AID 1463, 2008; also: nearly all actives have a fitted effect of over 55% in size
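Human K18 P301L tau (15 uM unlabeled plus 0.24 uM Alexa 594-labeled, final) in 100 mM sodium acetate pH 7 was mixed with compound and 20 uM heparin and incubated 6 hr at 37 C.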
Each line names hits and unclear results; the compound was inactive in the other large screens; [ ] = another dose, or the depositor's remark. Unless noted, calls follow the shape of the dose curve; as a rule, active = well fitted curve in the direction sought with a large enough effect; inconclusive = small, poorly fitted or top-dose-only effect, or another doubt; inactive = no such curve, though single readings can be large; an effect the other way counts as inactive or inconclusive.

Cc1ccc(N2CC(NC(=O)C3CCCC3)CC2=O)cc1C (stereo unspecified)	none (no result: NPSR antag, JMJD2E inh, PNC inhibitor)
COc1ccc(NC(=O)c2ccc(-c3ccccc3C(F)(F)F)o2)cc1	Tau ThT inhib 25µM, PNC inhibitor -100, Tau fluor cs 25µM[quencher]
CCN(CC)c1ccc(N)cc1S(=O)(=O)Nc1ccc(OC)cc1	none (no result: PNC inhibitor)
COc1cccc(C(=O)Nc2c(C(=O)NC(C)(C)C)oc3ccccc23)c1	none (no result: NPSR antag, JMJD2E inh, PNC inhibitor)
CSc1nc(/C=C2\C=Nc3ccccc32)c(O)n1C	Tau ThT inhib 11µM, Tau fluor cs inconclusive
Cc1cccc(N2CCN(C(=O)c3cnn(-c4cccc(Cl)c4C)c3C3CCNCC3)CC2)c1C	none (no result: NPSR antag, JMJD2E inh, PNC inhibitor)
COc1ccc(Nc2nc(-c3cccs3)nc3ccccc23)c(OC)c1	Tau ThT inhib inconclusive, JMJD2E inh inconclusive, Tau fluor cs 10µM[quencher]
Cc1ccc(N(CC(=O)Nc2ccc(Cl)cc2)S(=O)(=O)c2cccc3nonc23)cc1	Tau fluor cs inconclusive (no result: NPSR antag, JMJD2E inh, PNC inhibitor)
Cc1cccc(OCc2n[nH]c(=S)o2)c1	PNC inhibitor -81.7
CCOC(=O)c1nonc1NC(C)=O	PNC inhibitor -100
OC(CN1c2ccccc2Sc2ccccc21)Cn1nnc2ccccc21 (stereo unspecified)	PNC inhibitor inconclusive, Tau fluor cs inconclusive
CCCn1c(=O)c2sccc2n2c(CCCC(=O)N3CCN(c4ccc(OC)cc4)CC3)nnc12	none (no result: NPSR antag, JMJD2E inh, PNC inhibitor)
CCN(CC)S(=O)(=O)c1cccc(C(=O)N2CC(O)CC2C(=O)O)c1 (stereo unspecified)	PNC inhibitor -107
O=S(=O)(Nc1ccc(-c2ccc(N3CCCC3)nn2)cc1)c1cccc(C(F)(F)F)c1	none (no result: NPSR antag, JMJD2E inh, PNC inhibitor)
CCOc1ccc(NC(=O)CC2C(=O)N(c3ccccc3)C(=O)N2C2CCCC2)cc1 (stereo unspecified)	none (no result: NPSR antag, JMJD2E inh, PNC inhibitor)
CCOC(=O)C1(C)/C(=N/Nc2cccc(Cl)c2)C(=O)C(=O)N1c1ccccc1 (stereo unspecified)	Tau ThT inhib 20µM
NC1=NC(=O)/C(=C\c2ccc(O)c([N+](=O)[O-])c2)S1	Tau ThT inhib inconclusive (no result: PNC inhibitor)
CCC(=O)Nc1cccc2c1C(=O)N(C)C2=O	PNC inhibitor -111, Tau FP inhib inconclusive
CC(=O)Nc1ccc(Nc2cc(C(C)C)nc3c(-c4ccccc4)c(C)nn23)cc1	Tau ThT inhib inconclusive, NPSR antag inconclusive, JMJD2E inh inconclusive, Tau FP inhib inconclusive, Tau fluor cs 13µM[quencher] (no result: PNC inhibitor)
O=C(NCc1cccc(F)c1)c1ccc(-n2cnc3cccnc32)cc1	none (no result: NPSR antag, JMJD2E inh, PNC inhibitor)
O=C(COC(=O)/C=C/c1cccs1)NC(=O)Cc1ccccc1	none (no result: PNC inhibitor)
Cc1nc2ccccc2c2nc(N)nn12	PNC inhibitor -100
CC(C)CN1C(=O)/C(=C(/C#N)C(=O)NC2CCCCC2)c2ccccc21	Tau ThT inhib 17.8µM, Tau FP inhib inconclusive (no result: PNC inhibitor)
COc1ccc(-c2nc(NC(=O)c3n[nH]c(=O)c4ccccc34)sc2C)cc1	PNC inhibitor -114
CCCC(=O)C1=C(c2ccc(C)c(C)c2)N(C(=O)CCC)n2c(CC)nnc2S1	Tau ThT inhib inconclusive (no result: NPSR antag, JMJD2E inh, PNC inhibitor)
O=C(/C=C/c1cccc([N+](=O)[O-])c1)NC(=S)Nc1cccc(NC(=O)c2ccccc2Cl)c1	Tau ThT inhib inconclusive, Tau fluor cs inconclusive
O=C(c1ccc(C(F)(F)F)cc1)N1CCC(=O)N(C(COCc2ccc(C(F)(F)F)cc2)Cc2ccccc2)CC1 (stereo unspecified)	none
O=C(CSC(=S)N1CCCC1)c1cc(Br)cc(Br)c1O	Tau ThT inhib inconclusive, JMJD2E inh inconclusive (no result: PNC inhibitor)
CCN(CC)c1ccc(C=N/C(C#N)=C(\N)C#N)cc1	Tau ThT inhib 2µM, Tau FP inhib inconclusive
Cc1cccc(N2CCN(C(=O)c3ccc(NC(=O)c4nsc5ccccc45)cc3)CC2)c1C	none (no result: NPSR antag, JMJD2E inh, PNC inhibitor)
CC(NC(=O)c1sc2cc([N+](=O)[O-])ccc2c1Cl)C(C)(C)C (stereo unspecified)	Tau ThT inhib 22µM, Tau FP inhib inconclusive
O=C(NN=C1CCC(c2ccccc2)CC1)c1ccccc1-n1cccc1 (stereo unspecified)	none
O=C(Nc1cccc(F)c1)c1ccccc1-c1ccccc1	PNC inhibitor -103.2
O=C1Nc2ccc(Br)cc2C12NNc1ccccc1O2 (stereo unspecified)	Tau ThT inhib 8.9µM, Tau fluor cs 7.1µM[quencher] (no result: PNC inhibitor)
COc1ccc(S(=O)(=O)N2c3cc(Cl)ccc3Oc3nc4ccccc4nc32)cc1	PNC inhibitor -100, Tau FP inhib inconclusive
Cc1cc(C)c(-c2csc(NC(=O)c3n[nH]c(=O)c4ccccc34)n2)c(C)c1	PNC inhibitor -89
CCN(CC(=O)NC1CCCCCC1)S(=O)(=O)c1ccccc1	PNC inhibitor -80
C=CCn1c(SCC(=O)c2ccc(O)c(O)c2)nnc1-c1cccnc1	Tau ThT inhib inconclusive, JMJD2E inh 3.5µM (no result: PNC inhibitor)
Nc1c(N=Nc2ccccc2F)c(=O)[nH]n1-c1ccccc1	Tau ThT inhib inconclusive, Tau fluor cs inconclusive
O=C(/C=C/c1ccccc1Cl)N(Cc1ccc(Cl)cc1)C1CCS(=O)(=O)C1 (stereo unspecified)	PNC inhibitor -98
COc1ccccc1Nc1nc(-c2cccs2)cs1	Tau ThT inhib 14µM, Tau fluor cs inconclusive
CCN(CC)c1ccc2cc(-c3nnc(-c4cccc(Cl)c4)o3)c(=O)oc2c1	Tau ThT inhib inconclusive (no result: NPSR antag, JMJD2E inh, PNC inhibitor)
O=C(O)c1ccc(NCCc2ccc(Cl)cc2)c([N+](=O)[O-])c1	Tau ThT inhib 5.62µM (no result: PNC inhibitor)
CN1CCN(C(=O)C2=C[C@H](c3csc4ccccc34)C[C@H](OCCCCO)O2)CC1	JMJD2E inh 22µM (no result: PNC inhibitor)
CCOc1ccc(NC(=O)CCn2cccn2)cc1	none (no result: NPSR antag, JMJD2E inh, PNC inhibitor)
COC(=O)CN(c1ccccc1C)S(C)(=O)=O	none
CCOC(=O)C1(C)/C(=N/Nc2ccc(S(N)(=O)=O)cc2)C(=O)C(=O)N1c1ccccc1 (stereo unspecified)	Tau ThT inhib 11µM (no result: PNC inhibitor)
CCc1ccccc1NC(=O)CN1C(=O)c2cccnc2Oc2ccc(Cl)cc21	none (no result: NPSR antag, JMJD2E inh, PNC inhibitor)
COc1cc(-c2nc3ccc(Cl)cn3c2Nc2ccc3c(c2)OCO3)ccc1O	Tau ThT inhib inconclusive, Tau fluor cs 14µM[quencher] (no result: NPSR antag, JMJD2E inh, PNC inhibitor)
CC(C)(C)c1ccc(-c2nc(SCC(=O)Nc3ccc(Cl)cc3)[nH]c(=O)c2C#N)cc1	none (no result: NPSR antag, JMJD2E inh, PNC inhibitor)
